# Experimental data published in PMC7862700, “An all-to-all approach to the identification of sequence-specific readers for epigenetic DNA modifications on cytosine”.
# Assays:
# Assay in all cases: DAPPL (digital affinity profiling via proximity ligation, sequencing); 10 mM Tris-HCl pH 7.5, 50 mM NaCl, 1 mM DTT, 4% glycerol, room temperature, 30 min; GST-TFs on glutathione beads, 16-mer random dsDNA library, 0.1% formaldehyde crosslink after washing; high values mean tight binding
# FEV = biological target: T1, FEV (Homo sapiens, UniProt Q99581 1-238); settings: protein: recombinant; tags: N-terminal GST; dsDNA, one strand shown
# T1 sequence: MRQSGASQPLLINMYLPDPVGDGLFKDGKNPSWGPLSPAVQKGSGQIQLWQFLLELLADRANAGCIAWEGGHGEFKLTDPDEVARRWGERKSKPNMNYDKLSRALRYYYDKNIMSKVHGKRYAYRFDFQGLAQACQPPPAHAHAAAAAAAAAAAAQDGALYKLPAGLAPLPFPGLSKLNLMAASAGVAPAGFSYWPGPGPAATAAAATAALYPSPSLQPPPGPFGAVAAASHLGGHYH
# Summary of the method: (§1)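 Human transcription factors carrying a GST fusion were produced in yeast, bound to glutathione beads, tagged with DNA barcodes and pooled together with a tag-only sample. Each pool was held with 200 nmole of a random double-stranded 16-mer DNA library in Tris/NaCl/DTT/glycerol buffer for 30 min at room temperature, then washed, crosslinked in 0.1% formaldehyde, proximity-ligated with BsaI/T4 ligase (1 h, 37 °C), PCR-amplified and sequenced on an Illumina NextSeq500. Binding signal is the read frequency of each hexamer for a given factor divided by its frequency in the tag-only sample.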
# ETV5 = ETV5 (Homo sapiens, UniProt P41161 1-510); settings: protein: recombinant; tags: N-terminal GST; dsDNA, one strand shown
# Sequence of ETV5 (P41161 whole entry): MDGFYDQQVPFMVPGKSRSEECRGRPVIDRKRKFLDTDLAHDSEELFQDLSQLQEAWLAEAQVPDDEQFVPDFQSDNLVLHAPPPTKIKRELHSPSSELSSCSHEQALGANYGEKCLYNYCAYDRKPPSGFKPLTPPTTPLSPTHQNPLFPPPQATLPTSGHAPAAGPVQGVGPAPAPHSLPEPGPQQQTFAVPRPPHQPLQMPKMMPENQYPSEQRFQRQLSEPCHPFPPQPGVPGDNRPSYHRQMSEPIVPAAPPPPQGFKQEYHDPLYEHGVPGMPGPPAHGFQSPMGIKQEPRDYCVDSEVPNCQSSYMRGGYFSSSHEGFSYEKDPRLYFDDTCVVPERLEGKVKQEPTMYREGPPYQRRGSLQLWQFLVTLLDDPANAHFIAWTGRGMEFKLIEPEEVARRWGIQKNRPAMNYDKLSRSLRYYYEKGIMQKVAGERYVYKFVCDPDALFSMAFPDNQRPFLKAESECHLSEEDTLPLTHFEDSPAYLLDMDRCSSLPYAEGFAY
# Summary of the method: as §1
# HSF1 = HSF1 (Homo sapiens, UniProt Q00613 1-529); settings: protein: recombinant; tags: N-terminal GST; chain copies: 3; dsDNA, one strand shown
# Sequence of HSF1 (Q00613 whole entry): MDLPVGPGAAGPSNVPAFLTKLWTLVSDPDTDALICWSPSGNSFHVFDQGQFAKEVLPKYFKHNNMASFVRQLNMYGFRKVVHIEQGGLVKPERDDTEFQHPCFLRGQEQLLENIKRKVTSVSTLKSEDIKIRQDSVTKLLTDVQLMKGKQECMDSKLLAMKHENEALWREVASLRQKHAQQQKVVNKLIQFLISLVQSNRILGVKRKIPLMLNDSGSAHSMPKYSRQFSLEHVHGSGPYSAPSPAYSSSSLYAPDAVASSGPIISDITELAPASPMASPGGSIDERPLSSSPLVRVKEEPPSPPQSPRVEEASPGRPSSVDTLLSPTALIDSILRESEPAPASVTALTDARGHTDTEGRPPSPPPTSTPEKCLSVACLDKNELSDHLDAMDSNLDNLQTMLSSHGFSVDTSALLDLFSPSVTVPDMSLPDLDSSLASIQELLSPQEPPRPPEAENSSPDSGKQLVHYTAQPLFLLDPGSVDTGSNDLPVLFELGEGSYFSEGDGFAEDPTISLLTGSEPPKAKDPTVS
# Summary of the method: as §1
# SPIC = biological target: T2, SPIC (Homo sapiens, UniProt Q8N5J4 1-248); settings: protein: recombinant; tags: N-terminal GST; dsDNA, one strand shown
# T2 sequence: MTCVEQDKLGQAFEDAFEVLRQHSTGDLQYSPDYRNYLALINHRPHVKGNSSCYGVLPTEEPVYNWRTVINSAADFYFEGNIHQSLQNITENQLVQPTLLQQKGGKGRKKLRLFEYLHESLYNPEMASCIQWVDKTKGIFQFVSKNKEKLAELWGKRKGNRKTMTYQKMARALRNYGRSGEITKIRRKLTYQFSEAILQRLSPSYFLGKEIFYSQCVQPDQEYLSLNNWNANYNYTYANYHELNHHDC
# Summary of the method: as §1
# ELF4 = ELF4 (Homo sapiens, UniProt Q99607 1-663); settings: protein: recombinant; tags: N-terminal GST; dsDNA, one strand shown
# Sequence of ELF4 (Q99607 whole entry): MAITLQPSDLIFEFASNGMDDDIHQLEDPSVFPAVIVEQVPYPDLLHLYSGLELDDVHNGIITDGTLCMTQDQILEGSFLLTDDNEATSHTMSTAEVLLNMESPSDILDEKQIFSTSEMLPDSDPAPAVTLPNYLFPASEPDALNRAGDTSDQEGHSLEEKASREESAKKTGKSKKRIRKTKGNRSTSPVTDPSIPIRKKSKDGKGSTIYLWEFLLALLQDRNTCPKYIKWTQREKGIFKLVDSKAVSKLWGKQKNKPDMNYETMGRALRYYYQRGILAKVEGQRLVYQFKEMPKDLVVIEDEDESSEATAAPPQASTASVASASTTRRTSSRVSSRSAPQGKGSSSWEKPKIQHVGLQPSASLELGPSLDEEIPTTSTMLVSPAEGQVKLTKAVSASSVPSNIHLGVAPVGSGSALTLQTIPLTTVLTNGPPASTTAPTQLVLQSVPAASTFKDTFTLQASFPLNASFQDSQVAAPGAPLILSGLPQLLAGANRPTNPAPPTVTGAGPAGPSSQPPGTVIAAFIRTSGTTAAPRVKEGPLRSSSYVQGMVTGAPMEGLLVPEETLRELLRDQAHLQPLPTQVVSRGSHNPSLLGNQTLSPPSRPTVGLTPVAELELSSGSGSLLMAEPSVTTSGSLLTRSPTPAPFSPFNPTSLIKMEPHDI
# Summary of the method: as §1
# ELK4 = biological target: T3, ELK4 (Homo sapiens, UniProt P28324-2 1-405); settings: protein: recombinant; tags: N-terminal GST; dsDNA, one strand shown
# T3 sequence: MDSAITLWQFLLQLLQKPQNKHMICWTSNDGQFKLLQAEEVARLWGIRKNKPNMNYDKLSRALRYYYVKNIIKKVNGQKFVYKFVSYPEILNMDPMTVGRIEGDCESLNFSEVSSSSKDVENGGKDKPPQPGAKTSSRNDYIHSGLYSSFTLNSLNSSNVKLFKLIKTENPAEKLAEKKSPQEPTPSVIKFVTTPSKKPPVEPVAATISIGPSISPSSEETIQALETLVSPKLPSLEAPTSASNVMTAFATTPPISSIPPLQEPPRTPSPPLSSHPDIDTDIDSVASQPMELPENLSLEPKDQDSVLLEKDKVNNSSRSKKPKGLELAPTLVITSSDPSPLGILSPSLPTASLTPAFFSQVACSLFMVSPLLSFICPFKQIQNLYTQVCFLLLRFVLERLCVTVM
# Summary of the method: as §1
# ETV2 = biological target: T4, ETV2 (Homo sapiens, UniProt O00321 1-342); settings: protein: recombinant; tags: N-terminal GST; dsDNA, one strand shown
# T4 sequence: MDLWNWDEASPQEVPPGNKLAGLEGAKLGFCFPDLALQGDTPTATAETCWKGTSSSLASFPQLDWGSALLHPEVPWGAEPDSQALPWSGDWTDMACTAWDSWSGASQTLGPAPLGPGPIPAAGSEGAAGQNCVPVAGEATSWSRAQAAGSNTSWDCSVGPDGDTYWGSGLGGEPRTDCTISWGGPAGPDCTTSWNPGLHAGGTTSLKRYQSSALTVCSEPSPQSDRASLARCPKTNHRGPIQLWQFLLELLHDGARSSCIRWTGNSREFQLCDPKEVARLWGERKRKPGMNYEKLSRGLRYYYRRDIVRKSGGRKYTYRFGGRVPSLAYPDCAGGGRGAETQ
# Summary of the method: as §1
# ELF3 = biological target: T5, ELF3 (Homo sapiens, UniProt P78545 1-371); settings: protein: recombinant; tags: N-terminal GST; dsDNA, one strand shown
# T5 sequence: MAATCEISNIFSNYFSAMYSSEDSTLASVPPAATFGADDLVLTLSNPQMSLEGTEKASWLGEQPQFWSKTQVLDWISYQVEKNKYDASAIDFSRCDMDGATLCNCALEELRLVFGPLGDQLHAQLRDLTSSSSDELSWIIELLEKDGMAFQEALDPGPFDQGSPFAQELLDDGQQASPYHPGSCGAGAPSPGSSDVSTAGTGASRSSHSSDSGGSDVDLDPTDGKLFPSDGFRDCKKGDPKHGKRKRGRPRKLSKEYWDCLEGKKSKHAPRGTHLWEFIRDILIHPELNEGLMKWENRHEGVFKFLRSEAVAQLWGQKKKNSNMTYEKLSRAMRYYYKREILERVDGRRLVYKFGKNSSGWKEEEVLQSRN
# Summary of the method: as §1
# CRX = CRX (Homo sapiens, UniProt O43186 1-299); settings: protein: recombinant; tags: N-terminal GST; dsDNA, one strand shown
# Sequence of CRX (O43186 whole entry): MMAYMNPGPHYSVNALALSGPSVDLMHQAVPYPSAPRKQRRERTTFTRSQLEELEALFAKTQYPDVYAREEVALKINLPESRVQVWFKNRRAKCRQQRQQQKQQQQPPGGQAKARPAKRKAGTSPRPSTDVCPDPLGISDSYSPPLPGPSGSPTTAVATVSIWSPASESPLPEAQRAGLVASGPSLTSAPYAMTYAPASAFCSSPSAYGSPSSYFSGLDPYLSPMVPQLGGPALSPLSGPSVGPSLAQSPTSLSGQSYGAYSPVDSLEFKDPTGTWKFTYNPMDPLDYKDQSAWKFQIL
# Summary of the method: as §1
# ETV1 = ETV1 (Homo sapiens, UniProt P50549 1-477); settings: protein: recombinant; tags: N-terminal GST; dsDNA, one strand shown
# Sequence of ETV1 (P50549 whole entry): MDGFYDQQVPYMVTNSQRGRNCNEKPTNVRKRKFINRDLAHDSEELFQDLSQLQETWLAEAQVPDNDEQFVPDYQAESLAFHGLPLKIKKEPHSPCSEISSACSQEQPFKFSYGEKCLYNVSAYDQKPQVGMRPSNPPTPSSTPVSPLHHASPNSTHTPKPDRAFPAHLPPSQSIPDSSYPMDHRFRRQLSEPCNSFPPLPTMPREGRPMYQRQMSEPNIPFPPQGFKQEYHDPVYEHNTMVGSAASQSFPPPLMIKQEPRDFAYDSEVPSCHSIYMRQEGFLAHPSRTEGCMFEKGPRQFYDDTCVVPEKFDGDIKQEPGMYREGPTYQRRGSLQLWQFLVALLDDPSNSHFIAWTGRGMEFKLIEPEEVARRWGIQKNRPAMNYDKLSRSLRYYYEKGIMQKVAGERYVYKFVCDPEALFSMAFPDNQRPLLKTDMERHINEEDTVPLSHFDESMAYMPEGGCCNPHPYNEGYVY
# Summary of the method: as §1
# ERF = biological target: T6, ERF (Homo sapiens, UniProt P50548 1-548); settings: protein: recombinant; tags: N-terminal GST; dsDNA, one strand shown
# T6 sequence: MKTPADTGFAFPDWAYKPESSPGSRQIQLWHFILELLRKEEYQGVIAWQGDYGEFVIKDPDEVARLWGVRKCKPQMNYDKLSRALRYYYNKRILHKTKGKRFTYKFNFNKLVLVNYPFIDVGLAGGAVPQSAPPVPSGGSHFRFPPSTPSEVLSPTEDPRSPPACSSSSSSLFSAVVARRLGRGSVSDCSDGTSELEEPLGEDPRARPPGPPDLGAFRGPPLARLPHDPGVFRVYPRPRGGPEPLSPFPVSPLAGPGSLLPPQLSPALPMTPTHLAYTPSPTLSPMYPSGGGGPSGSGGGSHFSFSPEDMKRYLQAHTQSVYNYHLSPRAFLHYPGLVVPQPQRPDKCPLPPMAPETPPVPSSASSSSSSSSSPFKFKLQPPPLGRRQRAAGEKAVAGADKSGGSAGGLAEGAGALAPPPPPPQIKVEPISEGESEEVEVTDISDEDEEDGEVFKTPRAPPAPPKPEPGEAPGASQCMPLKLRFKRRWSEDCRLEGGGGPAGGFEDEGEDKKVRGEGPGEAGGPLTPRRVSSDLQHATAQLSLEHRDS
# Summary of the method: as §1
# ETV3L = biological target: T7, ETV3L (Homo sapiens, UniProt Q6ZN32 1-361); settings: protein: recombinant; tags: N-terminal GST; dsDNA, one strand shown
# T7 sequence: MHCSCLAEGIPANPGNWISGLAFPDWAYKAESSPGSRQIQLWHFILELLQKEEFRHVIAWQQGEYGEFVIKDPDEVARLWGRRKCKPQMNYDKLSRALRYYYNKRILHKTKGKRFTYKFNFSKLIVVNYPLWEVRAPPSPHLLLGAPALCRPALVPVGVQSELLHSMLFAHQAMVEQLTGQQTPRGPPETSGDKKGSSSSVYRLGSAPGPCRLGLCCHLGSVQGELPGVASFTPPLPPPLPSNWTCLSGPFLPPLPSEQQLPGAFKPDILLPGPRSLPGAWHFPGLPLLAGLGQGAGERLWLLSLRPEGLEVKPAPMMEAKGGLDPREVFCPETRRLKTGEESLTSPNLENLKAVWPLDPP
# Summary of the method: as §1
# ETS2 = biological target: T8, ETS2 (Homo sapiens, UniProt P15036 1-469); settings: protein: recombinant; tags: N-terminal GST; dsDNA, one strand shown
# T8 sequence: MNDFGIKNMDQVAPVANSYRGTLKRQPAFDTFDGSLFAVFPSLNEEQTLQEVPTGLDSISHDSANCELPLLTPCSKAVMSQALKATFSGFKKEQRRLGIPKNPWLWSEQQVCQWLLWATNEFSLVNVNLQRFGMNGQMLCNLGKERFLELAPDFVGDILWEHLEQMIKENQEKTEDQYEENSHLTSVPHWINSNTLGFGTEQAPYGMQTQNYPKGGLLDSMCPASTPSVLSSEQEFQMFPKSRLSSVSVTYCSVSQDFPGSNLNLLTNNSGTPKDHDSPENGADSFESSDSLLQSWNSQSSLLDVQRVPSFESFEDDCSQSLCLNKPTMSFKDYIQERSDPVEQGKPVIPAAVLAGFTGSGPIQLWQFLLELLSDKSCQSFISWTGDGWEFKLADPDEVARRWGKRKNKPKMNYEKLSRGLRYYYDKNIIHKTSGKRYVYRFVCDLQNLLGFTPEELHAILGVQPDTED
# Summary of the method: as §1
# SPDEF = biological target: T9, SPDEF (Homo sapiens, UniProt O95238 1-335); settings: protein: recombinant; tags: N-terminal GST; dsDNA, one strand shown
# T9 sequence: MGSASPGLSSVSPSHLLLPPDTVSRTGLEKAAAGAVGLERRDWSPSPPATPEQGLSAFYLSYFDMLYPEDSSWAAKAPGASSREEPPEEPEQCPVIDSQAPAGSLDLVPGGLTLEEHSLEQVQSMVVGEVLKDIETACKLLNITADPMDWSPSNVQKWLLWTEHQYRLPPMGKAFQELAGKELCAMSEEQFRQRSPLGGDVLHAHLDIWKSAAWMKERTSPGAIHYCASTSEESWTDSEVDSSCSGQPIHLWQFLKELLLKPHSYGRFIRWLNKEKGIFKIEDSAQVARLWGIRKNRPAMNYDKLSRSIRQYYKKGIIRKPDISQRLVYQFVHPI
# Summary of the method: as §1
# ETV7 = biological target: T10, ETV7 (Homo sapiens, UniProt Q9Y603 1-341); settings: protein: recombinant; tags: N-terminal GST; dsDNA, one strand shown
# T10 sequence: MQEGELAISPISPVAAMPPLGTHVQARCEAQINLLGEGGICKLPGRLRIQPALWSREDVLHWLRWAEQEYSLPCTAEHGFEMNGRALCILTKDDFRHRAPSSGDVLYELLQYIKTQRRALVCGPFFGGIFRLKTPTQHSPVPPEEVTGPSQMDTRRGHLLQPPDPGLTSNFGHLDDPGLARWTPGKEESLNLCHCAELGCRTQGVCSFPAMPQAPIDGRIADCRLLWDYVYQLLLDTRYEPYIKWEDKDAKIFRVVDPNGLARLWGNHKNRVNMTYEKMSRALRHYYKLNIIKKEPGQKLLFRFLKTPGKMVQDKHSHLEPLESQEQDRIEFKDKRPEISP
# Summary of the method: as §1
# ELF5 = biological target: T11, ELF5 (Homo sapiens, UniProt Q9UKW6-2 1-255); settings: protein: recombinant; tags: N-terminal GST; dsDNA, one strand shown
# T11 sequence: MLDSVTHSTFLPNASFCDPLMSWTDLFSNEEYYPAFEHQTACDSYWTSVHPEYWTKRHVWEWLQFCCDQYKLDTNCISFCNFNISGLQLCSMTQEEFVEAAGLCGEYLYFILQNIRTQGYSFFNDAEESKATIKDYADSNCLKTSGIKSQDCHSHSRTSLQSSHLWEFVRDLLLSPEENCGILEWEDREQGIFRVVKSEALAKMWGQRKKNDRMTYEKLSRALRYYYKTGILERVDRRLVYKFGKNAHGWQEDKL
# Summary of the method: as §1
# ETV3 = biological target: T12, ETV3 (Homo sapiens, UniProt P41162-2 1-143); settings: protein: recombinant; tags: N-terminal GST; dsDNA, one strand shown
# T12 sequence: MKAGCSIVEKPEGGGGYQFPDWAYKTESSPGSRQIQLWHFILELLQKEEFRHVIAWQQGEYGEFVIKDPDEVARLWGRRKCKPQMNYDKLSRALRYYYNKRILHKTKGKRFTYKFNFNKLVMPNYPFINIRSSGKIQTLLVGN
# Summary of the method: as §1
# ETV6 = ETV6 (Homo sapiens, UniProt P41212 1-452); settings: protein: recombinant; tags: N-terminal GST; dsDNA, one strand shown
# Sequence of ETV6 (P41212 whole entry): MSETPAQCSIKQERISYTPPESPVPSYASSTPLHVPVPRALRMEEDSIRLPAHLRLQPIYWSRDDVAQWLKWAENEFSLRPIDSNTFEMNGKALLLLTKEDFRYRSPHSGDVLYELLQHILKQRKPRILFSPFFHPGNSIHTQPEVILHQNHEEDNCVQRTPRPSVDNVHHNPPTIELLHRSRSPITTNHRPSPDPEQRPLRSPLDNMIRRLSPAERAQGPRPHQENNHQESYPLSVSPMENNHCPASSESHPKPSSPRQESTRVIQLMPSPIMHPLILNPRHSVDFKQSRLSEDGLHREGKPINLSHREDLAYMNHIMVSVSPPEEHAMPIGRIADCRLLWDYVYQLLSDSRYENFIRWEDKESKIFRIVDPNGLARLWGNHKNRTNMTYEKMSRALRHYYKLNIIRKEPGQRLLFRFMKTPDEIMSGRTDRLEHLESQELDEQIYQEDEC
# Summary of the method: as §1
sequence,measurement,setting,value
TCTGCG,binding signal,FEV,"1.22 fold enrichment (6-mer frequency, TF over GST control)"
same,binding signal,ETV5,"1.22 fold enrichment (6-mer frequency, TF over GST control)"
same,binding signal,HSF1,"1.15 fold enrichment (6-mer frequency, TF over GST control)"
same,binding signal,SPIC,"1.24 fold enrichment (6-mer frequency, TF over GST control)"
same,binding signal,ELF4,"1.2 fold enrichment (6-mer frequency, TF over GST control)"
same,binding signal,ELK4,"1.14 fold enrichment (6-mer frequency, TF over GST control)"
same,binding signal,ETV2,"1.19 fold enrichment (6-mer frequency, TF over GST control)"
same,binding signal,ELF3,"1.31 fold enrichment (6-mer frequency, TF over GST control)"
same,binding signal,CRX,"1.09 fold enrichment (6-mer frequency, TF over GST control)"
same,binding signal,ETV1,"1.45 fold enrichment (6-mer frequency, TF over GST control)"
same,binding signal,ERF,"1.07 fold enrichment (6-mer frequency, TF over GST control)"
same,binding signal,ETV3L,"1.23 fold enrichment (6-mer frequency, TF over GST control)"
same,binding signal,ETS2,"1.17 fold enrichment (6-mer frequency, TF over GST control)"
same,binding signal,SPDEF,"1.21 fold enrichment (6-mer frequency, TF over GST control)"
same,binding signal,ETV7,"1.09 fold enrichment (6-mer frequency, TF over GST control)"
same,binding signal,ELF5,"1.15 fold enrichment (6-mer frequency, TF over GST control)"
same,binding signal,ETV3,"1.16 fold enrichment (6-mer frequency, TF over GST control)"
same,binding signal,ETV6,"1.14 fold enrichment (6-mer frequency, TF over GST control)"
